# Source: PubChem (National Center for Advancing Translational Sciences (NCATS))
# RE007 growth inh: less growth of the S. pombe RE007 Vpr strain. S. pombe RE007 Vpr strain, BacTiter-Glo ATP luminescence, 24 h. Potency, µM (top dose mostly 92.2 µM), for the others: at the top dose activity change, negative = less growth, hits mostly inhibitors. 0.21% of 360,000 active; active = well fitted falling curve with a large enough effect; inconclusive = small, poorly fitted or top-dose-only effect; inactive = no such curve, though single readings can be large or run the other way; note: nearly all actives have a fitted effect of over 50% in size
#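 Fission yeast strain RE007, carrying one chromosomally integrated HIV-1 vpr copy, was seeded at OD 0.01 in PMG+AL medium with 23 nL pinned compound. After 24 h at 30 °C and 99% humidity, viability was read by BacTiter-Glo luminescence.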
# Giardia FBPA inh-1: inhibitors of Giardia lamblia fructose-1,6-bisphosphate aldolase; Potency, µM (doses to about 59.6 µM), without a hit: at the highest dose activity, negative = inhibition, actives largely listed as inhibitors; purified Giardia FBPA; 0.71% of 290,000 active; A8B2U2; note: nearly all actives have a fitted effect of over 55% in size
# Target sequence (A8B2U2 whole entry, looked up): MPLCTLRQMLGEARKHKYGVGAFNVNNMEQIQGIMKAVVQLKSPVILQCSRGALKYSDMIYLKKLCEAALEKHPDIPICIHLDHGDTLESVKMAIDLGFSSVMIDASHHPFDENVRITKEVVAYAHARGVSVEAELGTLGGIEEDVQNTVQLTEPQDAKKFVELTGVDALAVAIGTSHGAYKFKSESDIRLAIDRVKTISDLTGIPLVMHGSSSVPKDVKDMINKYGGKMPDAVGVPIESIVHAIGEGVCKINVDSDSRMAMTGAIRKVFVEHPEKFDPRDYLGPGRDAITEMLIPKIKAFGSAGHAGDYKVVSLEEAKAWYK
#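 Giardia FBPA (40 nM reagent) was preincubated 10 min at RT with compound (up to 57.5 uM final), then substrate plus GAPDH/TPI/NAD/arsenate coupling system with diaphorase/resazurin was added; resorufin fluorescence (525/598 nm) was read after 20 min.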
# LmPK inh: inhibitors of Leishmania mexicana pyruvate kinase | purified LmPK, Kinase-Glo ATP luminescence, 1 h | 0.37% of 290,000 active | Q27686 | Potency, µM (doses to about 57.5 µM), for inactives: at the highest dose activity change, negative = inhibition, actives largely listed as inhibitors
#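 Kinase-Glo luminescence read after 1 h RT reaction of 0.1 nM LmPK with 0.5 mM PEP and 0.1 mM ADP. Activity scaled between uninhibited and enzyme-free controls.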
# TbPYK inhibitor: blocks Trypanosoma brucei pyruvate kinase | AID 624173 | 0.12% of 410,000 active | Potency, µM (series often up to 76.8 µM), inactives show at the top dose activity, negative = inhibition, actives largely listed as inhibitors | TbPYK enzyme, Kinase-Glo Plus ATP luminescence, 45 min; note: nearly all actives have a fitted effect of over 50% in size
#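 Quantitative HTS: titrated library compounds versus trypanosomal pyruvate kinase in TEA buffer (pH 7.2) containing KCl, MgCl2, BSA and Tween-20. Reactions were initiated with ADP, 130 uM final. Kinase-Glo Plus luminescence was read after 45 min at RT.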
# Giardia growth: inhibitors of Giardia lamblia growth. shares compounds with Giardia FBPA inh-1. Giardia lamblia trophozoite growth inhibition. Potency, µM (doses to about 57.5 µM), without a hit: at the top dose activity change, negative = inhibition, most hits filed as inhibitors. 5% of 1,500 active;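 note: trophozoites exposed to compound for 48 h at 37 °C; nearly all actives have a fitted effect of over 70% in size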
# Mammal cell tox: counter-screen for Giardia aldolase inhibitors: mammalian cell toxicity. mammalian cell viability counter-screen, qHTS. Potency, µM (doses to about 57.5 µM), for inactives: at the highest dose viability change, negative = toxicity, usual class: inhibitors. shares compounds with Giardia FBPA inh-1. 4% of 1,500 active;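 note: Chinese hamster ovary cells used as mammalian cytotoxicity surrogate; viability measured as cellular ATP by luminescence; compound exposure lasted 48 h before reading; nearly all actives have a fitted effect of over 60% in size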
# Giardia FBPA inh-2: confirmation of Giardia fructose-bisphosphate aldolase inhibitors; purified Giardia aldolase enzyme activity, qHTS; Potency, µM (highest dose often 57.5 µM), for inactives: at the top dose activity change, negative = inhibition, actives largely listed as inhibitors; 5% of 1,500 active; shares compounds with Giardia FBPA inh-1; AID 2787; note: nearly all actives have a fitted effect of over 45% in size
# Rabbit aldolase: rabbit FBP aldolase inhibition by Giardia aldolase hits; shares compounds with Giardia FBPA inh-1; Rabbit muscle FBPA enzyme inhibition, selectivity counter-screen; Potency, µM (highest dose often 57.5 µM), for the others: top-dose activity, negative = inhibition, usual class: inhibitors; 4% of 1,500 active; AID 2794; note: nearly all actives have a fitted effect of over 60% in size
# Target sequence (P00883 whole entry, looked up): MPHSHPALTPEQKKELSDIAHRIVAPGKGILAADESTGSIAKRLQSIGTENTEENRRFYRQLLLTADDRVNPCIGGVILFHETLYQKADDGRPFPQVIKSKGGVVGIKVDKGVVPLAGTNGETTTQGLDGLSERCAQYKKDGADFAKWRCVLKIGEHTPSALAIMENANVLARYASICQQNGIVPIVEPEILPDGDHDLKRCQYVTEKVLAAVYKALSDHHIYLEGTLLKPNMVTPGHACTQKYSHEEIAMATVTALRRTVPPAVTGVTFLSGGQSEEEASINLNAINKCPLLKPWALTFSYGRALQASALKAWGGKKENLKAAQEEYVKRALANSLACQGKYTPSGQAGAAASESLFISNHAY
# GAPDH counter: GAPDH inhibition flagged for Giardia aldolase hits | shares compounds with Giardia FBPA inh-1 | GAPDH coupling enzyme counterscreen, biochemical, qHTS | Potency, µM (series often up to 57.5 µM), for inactives: at the highest dose activity change, negative = inhibition, most hits filed as inhibitors | 6% of 1,500 active; note: nearly all actives have a fitted effect of over 55% in size
# Starred values were filed as active, the others as inactive; ? = inconclusive; . = no result given; [ ] = dose if it differs, or a comment. Most compounds without a hit are left out; they make up all but 0.95% or so of the library. Unless noted, calls come from the whole dose curve; as a rule, active = well fitted curve in the direction sought with a large enough effect; inconclusive = small, poorly fitted or top-dose-only effect, or another doubt; inactive = no such curve, though single readings can be large; an effect the other way counts as inactive or inconclusive. % is set by controls: 0 for no effect and ±100 for the full control effect; potency is the fitted concentration of half-maximal effect.
SMILES,RE007 growth inh,Giardia FBPA inh-1,LmPK inh,TbPYK inhibitor,Giardia growth,Mammal cell tox,Giardia FBPA inh-2,Rabbit aldolase,GAPDH counter
CCCCn1cnc2c(=S)nc(N)[nH]c21,-10%,7.1µM*,-7%,-28%,-4%[38.3 µM],-11%,-9%,-14%,-7%
CCCCOc1c(Br)cc(CNCCCN2CCOCC2)cc1OC,3%,20µM*,-2%,-6%,?,-9%,3%,3%,8%
CC(=O)N1CCC(N(CCN2CCOCC2)C(=S)Nc2ccc(C)cc2)CC1,3%,7.1µM*,7%,-8%,-19%[38.3 µM],-13%,2%,12%,5%
COc1c(O)ccc(/C=C(\C#N)c2nc3ccccc3[nH]2)c1[N+](=O)[O-],-3%,?,2%,-2%,?,-14%,-24%,-15%,-16%
CN1CCN(Cc2coc3c(Cl)cc(Cl)cc3c2=O)CC1,-2%,13µM*,-1%,-20%,-12%,-8%,2%,8%,-11%
CC1CC(=O)NC(=O)N1Cc1ccccc1 (stereo unspecified),0%,.,.,-3%,.,.,.,.,.
CCc1cccc(-n2nnc(-c3nc(-c4ccccc4Cl)no3)c2N)c1,.,.,.,-4%,.,.,.,.,.
O=Nc1onc(-c2ccc([N+](=O)[O-])cc2)c1NO,-26%,14µM*,4%,4%,?,1%,-14%,-4%,16%
CCCCC/C=C\C/C=C\C/C=C\CCCCC(N)=O,.,2%,.,.,.,.,.,.,.
Cc1nnc(NC(=O)CN2CCN(Cc3ccc(F)cc3Cl)CC2)s1,-6%,3.2µM*,-4%,2%,23%,-11%,6%,6%,17%
N#CCC(=O)Nn1c(=S)[nH]c2ccccc2c1=O,13%,3.5µM*,-12%,-2%,-1%[38.3 µM],5%,-14%,6%,1%
O=c1c(-c2cccs2)nc2cnc(N3CCOCC3)nc2n1CCc1ccccc1,.,3%,.,.,.,.,.,.,.
O=C(CCN1CCN(CCO)CC1)N1c2ccccc2Sc2ccc(C(F)(F)F)cc21,-3%,7.9µM*,-11%,-4%,-14%,2%,-3%,0%,2%
COc1cc(C2NC(=O)C(C#N)=C(Nc3cccc(C)c3)S2)ccc1O (stereo unspecified),2%,14µM*,14%,-2%,7%[10.4 µM],2%,-24%,4%,13%
Nc1nc(=S)n(-c2ccccc2)[nH]1,4%,7.1µM*,4%,-15%,19%,-1%,2%,5%,9%
COC(=O)CC1Oc2cc3oc4c(c3cc2O1)C(=O)CC(C)(C)C4 (stereo unspecified),.,0%,.,.,.,.,.,.,.
C=C(C(C)=O)C(O)c1cccc(OC)c1 (stereo unspecified),.,1%,.,.,.,.,.,.,.
CC(C)OC(=O)CNc1n[nH]c(=S)[nH]c1=O,-14%,4.5µM*,1%,-1%,41%,-5%,6%,4%,6%
COc1ncnc2c1NC1=C(S2)C(=NCCC(=O)O)CC(C)(C)C1,-9%,?,1%,-16%,.,.,.,.,.
C=Cc1ccc([C@H]2N[C@@H](C(=O)O)CC[C@@H]2C)cc1,.,1%[12.9 µM],.,.,.,.,.,.,.
Cc1ccc(NC2=C(Cl)C(=O)c3ccccc3C2=O)cc1,-2%,?,-11%,-6%,.,.,.,.,.
COc1cc(NC(C)CCc2ccccc2)cc(OC)c1OC (stereo unspecified),-6%,13µM*,-2%,0%,-10%[10.4 µM],-25%,?,?,?
CCOC(=O)c1c(CN2CCN(c3ccccc3)CC2)oc2ccc(O)cc12,20%,-8%,-6%,-6%,.,.,.,.,.
CC(SC(=S)N1CCOCC1)C(=O)O (stereo unspecified),-10%,22%,0%,-2%,.,.,.,.,.
NC(N)=NS(=O)(=O)c1ccc(NC(=S)NC(=O)c2ccncc2)cc1,3%,11µM*,-1%,1%,4%[10.4 µM],10%,6%,5%,11%
SMILES,RE007 growth inh,Giardia FBPA inh-1,LmPK inh,TbPYK inhibitor,Giardia growth,Mammal cell tox,Giardia FBPA inh-2,Rabbit aldolase,GAPDH counter
CCCCCCCCCCCCCCCCn1cc[n+](Cc2ccccc2)c1C,.,-7%,.,.,.,.,.,.,.
COc1ccccc1-c1nc(C(=O)NCC2CCCO2)cc2c1[nH]c1ccccc12 (stereo unspecified),-1%,-14%,-7%,-10%,.,.,.,.,.
O=C(CN1C(=O)COc2ccc(S(=O)(=O)N3CCCC3)cc21)NCCc1ccc(Cl)cc1,.,.,.,0%,.,.,.,.,.
CCN(Cc1nc2ccccc2c(=O)[nH]1)Cc1nc2ccsc2c(=O)[nH]1,-8%,0.79µM*,9%,1%,8%[38.3 µM],-27%,-13%,-22%,?
COc1ccc(N(C(=O)/C=C\C(=O)Nc2ccc(Cl)cc2)C(C(=O)NCc2ccco2)c2ccc(C)cc2)cc1 (stereo unspecified),.,.,.,-6%,.,.,.,.,.
CN(C)[C@@H]1C(=O)C(C(N)=O)=C(O)[C@@]2(O)C(=O)C3=C(O)c4c(O)cccc4[C@@](C)(O)C3C[C@@H]12 (stereo partly specified),9%[18.4 µM],.,.,-5%,.,.,.,.,.
CC1CCCN(S(=O)(=O)c2ccc(C(=O)Nc3nnc(-c4ccccn4)o3)cc2)C1 (stereo unspecified),5%,18µM*,7%,4%,-17%,16%,24%,19%,8%
Cc1ccc(S(=O)(=O)N2CCN(C3CC4CCC3C4)CC2)cc1 (stereo unspecified),1%,14µM*,2%,9%,18%,-1%,3%,0%,14%
COc1cccc(N(C)C(=S)Oc2ccc3c(c2)CCCC3)n1,.,.,.,-2%,.,.,.,.,.
O=[N+]([O-])c1ccccc1C1Nc2cccc3cccc(c23)N1,-11%,?,4%,26%,10µM*,-19%,?,-25%,?
CCCNC(=O)CCCCn1c(=S)[nH]c2c([nH]c3ccc(OC)cc32)c1=O,1%,8%,-2%,-14%,.,.,.,.,.
O=c1[nH]c(=S)[nH]c2sccc12,20%,7.1µM*,6%,-21%,-6%[38.3 µM],-6%,-12%,-15%,-9%
Cc1ccc(NC(=S)c2ccncc2)cc1,-5%,28µM*,1%,-8%,23%,1%,6%,-2%,8%
